Abeta rescue: compounds reversing amyloid beta toxicity in yeast; 410,000 tested, 0.063% active; Potency, µM (doses to about 46.1 µM), actives largely listed as activators; yeast expressing A-beta42, growth rescue, OD600, 48 h; response scale: 0% DMSO, 100% iron-clioquinol control; further: nearly all actives have a fitted effect of over 55% in size
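Yeast A-beta toxicity model in growth medium with pinned compounds, 48 h at 30 C; growth read as absorbance at 600 nm. Normalized to FeCl3/clioquinol equimolar mix (positive) and DMSO (negative).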
TDP43 rescue: TDP-43 toxicity inhibition in yeast; TDP-43 expressing yeast growth rescue, BacTiter-Glo, 24 h; Potency, µM (top dose mostly 46.1 µM), for the others: at the highest dose growth rescue (activation), most hits filed as activators; 410,000 tested, 1.8% active; AID 652104; further: % of control where 0% means no effect; nearly all actives have a fitted effect of over 50% in size
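Cell-based yeast growth screen: TDP-43 expression induced in galactose, inoculum OD600=0.02 after raffinose pregrowth to mid-log. Read-out BacTiter-Glo luminescence at 24 hr, 30 deg C; inhibition of toxicity seen as signal increase.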
FUS yeast rescue: suppressors of FUS proteinopathy in yeast. 390,000 tested, 0.24% active. S. cerevisiae FUS-expressing, growth rescue, OD600, 24 h. Potency, µM (series often up to 76.6 µM), usual class: activators;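 further: plate controls were DMSO vehicle for no effect and reference control for full effect; nearly all actives have a fitted effect of over 55% in size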
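Read-out: OD at 600 nm after 24hr at 30C, reporting rescue of FUS-induced yeast toxicity. Cells at OD 0.005 in galactose (2%) minimal medium; compounds tested in a dilution series; CP55940 titration from 92uM final as control.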
aSyn yeast inh: inhibitors of alpha-synuclein toxicity in yeast. Potency, µM (series often up to 46.1 µM), inactives show at the top dose growth rescue (activation), actives largely listed as activators. 370,000 tested, 0.14% active. Yeast expressing alpha-synuclein, growth rescue, BacTiter-Glo, 24 h; further: % of control where 0% means no effect; nearly all actives have a fitted effect of over 65% in size
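Rescue of yeast growth: cells expressing toxic alpha-synuclein, induced in galactose at OD600 0.02, incubated with compound 24 h at 30 C. ATP luminescence quantified growth; inhibitors of toxicity appear as activators.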
* hit, by the source's call; i = inactive; ? = inconclusive; . = not tested or not shown; [ ] = dose if it differs, or a comment. Most compounds without a hit are left out; they make up all but 2.1% or so of the library. The call rests on the fitted dose curve; in most records, active means well fitted curve in the direction sought with a large enough effect; inconclusive means small, poorly fitted or top-dose-only effect, or another doubt; inactive means no such curve, though single readings can be large; an effect the other way counts as inactive or inconclusive. Potency means the concentration at half of the fitted maximal effect.

SMILES	Abeta rescue	TDP43 rescue	FUS yeast rescue	aSyn yeast inh
Cc1cccc(N(C)c2nc3ccccc3c3nnc(C)n23)c1	i	22µM*	i	.
COc1ccccc1CCNS(=O)(=O)CCNC(=O)c1ccccc1	i	-1%	i	-2%
Cc1noc2ncnc(N3CCN(c4ccccc4F)CC3)c12	i	22µM*	i	?
CC(=O)Nc1ccc(SCc2ncc(-c3ccccc3)o2)cc1	i	-1%	i	-18%
CCOC(=O)C(=O)Nc1nc(-c2ccccc2)c(-c2ccccc2)o1	?	10%	.	?
CCn1c(COc2ccccc2)nnc1SCC(=O)Nc1ccc(S(=O)(=O)Nc2cc(C)nc(C)n2)cc1	.	.	i	.
COc1cccc(-c2nc(NC(C)(C)C)c3ccccc3n2)c1O	i	?	i	-11%
Cc1cccc(N2CCN(C(=O)C3(S(=O)(=O)c4ccc(Cl)cc4)CC3)CC2)c1C	i	35µM*	?	0%
COC(=O)c1ccn(CSc2cc(Cl)ccc2Cl)n1	i	13µM*	i	-6%
COc1ccc2nc(N3CCCCC3)c(C#N)cc2c1	i	13µM*	i	4%
COc1ccc(C2Nc3ccccc3-c3nnc(SC)nc3O2)cc1C (configuration not stated)	i	0%	i	.
Cc1ccccc1-c1noc(-c2ccc(N3CCCC3)c([N+](=O)[O-])c2)n1	i	6%	i	.
O=C(Nc1ccccn1)c1cccc(S(=O)(=O)N2CCCc3ccccc32)c1	i	25µM*	i	9%[1.84 µM]
CCc1ccc(-n2nc(CO)c(C(=O)NCc3cccs3)n2)cc1	i	19%	i	.
Cc1cc(C(=O)Nc2ccc(C(C)C)cc2)c2c(C)nn(-c3ccccc3)c2n1	i	-13%	i	0%
COc1ccc(CSc2nnc(SCC(=O)Nc3ccc4c(c3)OCO4)s2)cc1	.	.	i	.
CC(C)CCn1c(/C=C/c2ccccc2)nc2ccccc21	i	14µM*	i	.
Cc1cc(Nc2ccc(Br)cc2)n2nc(-c3ccccc3C)nc2n1	i	14µM*	i	.
O=C(COC(=O)C1CCCC1)Nc1cccc(Cl)c1Cl	i	-10%	i	-9%
Cc1c(CCNC(=O)c2ccco2)sc2nc(-c3ccc(F)cc3)nn12	i	?	i	.
O=[N+]([O-])c1cn(Cc2ccc(Cl)cc2)cn1	?	11%	i	7%
CCC(=O)Oc1c(Sc2ccc(C)cc2)c(C)nn1-c1ccccc1	i	30%	i	.
COCCCNC(=O)c1ccc(Cn2c(=O)c3ccccc3n(Cc3ccc(Br)cc3)c2=O)cc1	.	.	i	.
COc1ccc(-n2c(=S)[nH]c3ccccc32)cc1	i	?	?	5%
COC(=O)[C@]12C[C@H](CC(=O)NCc3ccccc3)C(=O)N(Cc3ccc(Cl)cc3Cl)C1=C[C@H](C(C)(C)C)O[C@@H]2C	.	.	i	.
SMILES	Abeta rescue	TDP43 rescue	FUS yeast rescue	aSyn yeast inh
Nc1c(C(=O)N/N=C/c2ccc([N+](=O)[O-])cc2)cnn1-c1ccccc1	i	-26%	i	-3%
Cc1c(C(C)(C)O)[nH]c2ccc(C(F)(F)F)cc12	18µM*	35µM*	i	5%
Cc1cc(C)c2c(c1)/C(=C/C(=O)c1ccc(Br)s1)C(=O)N2	i	18µM*	?	-7%
Nc1ncnc(Oc2cccc(C(F)(F)F)c2)c1[N+](=O)[O-]	i	13µM*	i	-3%
O=C(c1cc(=O)c2cc(Cl)ccc2o1)N(Cc1ccccc1)C1CCS(=O)(=O)C1 (configuration not stated)	i	21%	i	.
CCOc1ccccc1NC(=O)c1ccccc1NC(=O)c1ccco1	i	15%	i	-4%
N#Cc1ccc(NC(=O)c2nc(-c3ccccc3)n(-c3ccccc3)n2)cc1	i	-4%	i	-9%
Cc1cccc(Nc2nc(N)c([N+](=O)[O-])c(N3CCC(C)CC3)n2)c1	i	25µM*	i	5%
Cc1ccc(CNC(=O)COc2cc(O)c3c(c2)OC(C)(C)CC3=O)cc1	i	13µM*	?	9%

Bioassay records from PubChem.
